Data reported in PubChem BioAssay (EPA / NIEHS).
The source made the active and inactive calls. Rule for the calls: active = hit-call score of the fitted dose curve at least 0.9, where 1 is the maximum; inactive = score below 0.9.

Tests used:
[1] = ATG_ISRE_CIS: Attagene CIS-FACTORIAL HepG2 Assay for human Interferon Regulatory Factor 1 (IRF1) binding to an Interferon-Stimulated Response Element (ISRE) (AID 2282948); conditions: HepG2 ISRE cis-reporter (Attagene), mRNA transcription readout; actives raise or lower the signal
Procedure, shortened: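 Endogenous transcription factor activity read as reporter transcript abundance via RT-PCR and capillary electrophoresis. HepG2 cells transiently transfected, 24 h chemical exposure. Gain or loss fitted against DMSO baseline.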

[2] = ATG_M_32_CIS: Attagene CIS-FACTORIAL HepG2 Assay for M32 Transcription Factor (Internal Marker) (AID 2282949); conditions: HepG2 Attagene cis-factorial M32 reporter, mRNA; actives raise or lower the signal;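 note: background control marker of the multiplexed CIS panel rather than a real target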
Procedure, shortened: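 Using DMSO as baseline, bidirectional curve fits were applied to reporter mRNA signals. These came from transiently transfected HepG2 cells exposed for 24 h, with RNA analysed by RT-PCR, FAM primer extension, HpaI digestion and CE.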

[3] = ATG_M_06_CIS: Attagene CIS-FACTORIAL HepG2 Assay for M06 Transcription Factor (Internal Marker) (AID 2282950); conditions: HepG2 Attagene CIS-FACTORIAL M06 internal marker reporter; actives raise or lower the signal
Procedure, shortened: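 Steps: transfect HepG2 with multiplexed cis-element reporter constructs; dose chemical 24 h; extract RNA with DNase treatment; reverse-transcribe, PCR-amplify, 6-FAM label, HpaI digest; separate fragments by capillary electrophoresis. Activity fitted both directions versus DMSO.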

[4] = target: Hypoxia-inducible factor 1-alpha (Homo sapiens) (UniProt Q16665); experiment: ATG_HIF1a_CIS: Attagene CIS-FACTORIAL HepG2 Assay for human Hypoxia Inducible Factor 1 (HIF1A) (AID 2282951); conditions: HepG2 Attagene cis-factorial HIF1a reporter transcription; actives raise or lower the signal
Procedure, shortened: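 Dosed 24 h, transfected HepG2 cells yielded total RNA whose reporter transcripts were RT-PCR-amplified and sized by capillary electrophoresis using fluorescent labelling; DMSO defined baseline, with gain and loss of signal both fitted.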

[5] = target: Hepatocyte nuclear factor 6 (Homo sapiens) (UniProt Q9UBC0); experiment: ATG_HNF6_CIS: Attagene CIS-FACTORIAL HepG2 Assay for human Hepatocyte Nuclear Factor 6 (HNF6) (AID 2282952); conditions: HepG2 Attagene cis-factorial HNF6 reporter transcription; actives raise or lower the signal
Procedure, shortened: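 Activity values derive from bidirectional fitting against DMSO of reporter mRNA levels, measured by capillary electrophoresis of labelled RT-PCR products from HepG2 cells exposed 24 h.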

[6] = target: Heat shock factor protein 1 (Homo sapiens) (UniProt Q00613); experiment: ATG_HSE_CIS: Attagene CIS-FACTORIAL HepG2 Assay for human Heat Shock Transcription Factor 1 (HSE) (AID 2282953); conditions: HepG2 HSE cis-reporter, Attagene RNA transcription; actives raise or lower the signal
Procedure, shortened: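 Cells were transfected with cis-element-driven reporter constructs, dosed for 24 h, then total RNA was reverse-transcribed and reporter cDNA amplified, FAM-labelled and digested with HpaI. Fragments were resolved by capillary electrophoresis; gain or loss was fitted against DMSO.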

[7] = ATG_MRE_CIS: Attagene CIS-FACTORIAL HepG2 Assay for human Metal Responsive Element (MRE) (AID 2282954); conditions: HepG2 MRE cis-reporter transcription, Attagene multiplex; actives raise or lower the signal
Procedure, shortened: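 RT-PCR/capillary electrophoresis readout of reporter mRNA, 24 h post-dosing, in HepG2 cells transfected with multiplexed cis-regulated reporter constructs. Gain or loss of signal fitted bidirectionally against DMSO baseline.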

[8] = ATG_PBREM_CIS: Attagene CIS-FACTORIAL HepG2 Assay for human Phenobarbital-responsive Enhancer Module (PBREM) (AID 2282955); conditions: HepG2 PBREM cis-reporter, Attagene multiplexed transcription; actives raise or lower the signal
Procedure, shortened: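 Transfected liver-derived HepG2 cells exposed 24 h; PBREM reporter transcript quantified via RT-PCR and capillary electrophoresis, with activity in either direction referenced to DMSO.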

[9] = target: Paired box protein Pax-6 (Homo sapiens) (UniProt P26367); experiment: ATG_Pax6_CIS: Attagene CIS-FACTORIAL HepG2 Assay for human Paired Box 6 (PAX6) (AID 2282956); conditions: HepG2 CIS-FACTORIAL PAX6 reporter transcription, RNA readout; actives raise or lower the signal
Procedure, shortened: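 Read-out is reporter transcript level, measured by RT-PCR with fluorescent primer extension and capillary electrophoresis after 24 h dosing of transfected HepG2 cells. Activity in either direction fitted relative to DMSO control.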

[10] = ATG_PXRE_CIS: Attagene CIS-FACTORIAL HepG2 Assay for human Pregnane X Receptor Element (PXRE) (AID 2282957); conditions: HepG2 Attagene CIS-FACTORIAL PXRE reporter, mRNA; actives raise or lower the signal
Procedure, shortened: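 Fluorescent capillary electrophoresis of amplified reporter cDNA gave the signal, collected 24 h after dosing HepG2 cells that held transfected cis-element reporter constructs.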

[11] = ATG_RORE_CIS: Attagene CIS-FACTORIAL HepG2 Assay for human RAR-related Orphan Receptor Element (RORE) (AID 2282959); conditions: HepG2 Attagene cis-factorial RORE reporter, mRNA; actives raise or lower the signal
Procedure, shortened: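 Transiently transfected HepG2 reporter cells were treated 24 h. Reporter transcripts were detected by RT-PCR and capillary electrophoresis, with bidirectional fitting against DMSO.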

[12] = ATG_Sox_CIS: Attagene CIS-FACTORIAL HepG2 Assay for human SRY-box transcription factor (SOX) (AID 2282960); conditions: HepG2 Attagene cis-factorial SOX reporter, mRNA; actives raise or lower the signal
Procedure, shortened: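 Gain- or loss-of-signal endpoint, fitted bidirectionally with DMSO as negative control. Based on reporter mRNA from transfected HepG2 cells harvested 24 h post-treatment and quantified via RT-PCR and capillary electrophoresis.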

[13] = target: Transcription factor Sp1 (Homo sapiens) (UniProt P08047); experiment: ATG_Sp1_CIS: Attagene CIS-FACTORIAL HepG2 Assay for human Specificity Protein 1 (Sp1) (AID 2282961); conditions: HepG2 Sp1 cis-reporter transcription, actives raise or lower the signal
Procedure, shortened: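 Endpoint reflects endogenous Sp1 transcriptional activity, not an exogenous fusion protein: HepG2 cells with transfected cis-regulated reporters, 24 h dosing, RT-PCR/capillary electrophoresis mRNA read-out, DMSO-normalised bidirectional fit.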

[14] = ATG_SREBP_CIS: Attagene CIS-FACTORIAL HepG2 Assay for human Sterol Regulatory Element Binding (SREBP) (AID 2282962); conditions: HepG2 Attagene cis-factorial SREBP reporter, mRNA; actives raise or lower the signal
Procedure, shortened: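 Endogenous SREBP activity read as cis-element-driven reporter transcript in transiently transfected HepG2, 24 h post-dosing; quantified via RT-PCR plus capillary electrophoresis of fluorescent fragments. Gain or loss of signal fitted relative to DMSO baseline.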

[15] = target: Signal transducer and activator of transcription 3 (Homo sapiens) (UniProt P40763); experiment: ATG_STAT3_CIS: Attagene CIS-FACTORIAL HepG2 Assay for human Signal Transducer and Activator of Transcription 3 (STAT3) (AID 2282963); conditions: HepG2, Attagene cis-factorial STAT3 reporter transcription; actives raise or lower the signal
Procedure, shortened: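 Readout: fluorescent reporter mRNA fragments resolved by capillary electrophoresis. Setup: HepG2 transfected with MRTUs reporting endogenous transcription-factor activity, dosed 24 h. Gain or loss of signal fitted bidirectionally against DMSO control.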

[16] = ATG_TA_CIS: Attagene CIS-FACTORIAL HepG2 Assay for human TA Basal Promoter (AID 2282964); conditions: HepG2 Attagene CIS-factorial TA basal promoter reporter; actives raise or lower the signal
Procedure, shortened: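 Steps: transfect HepG2 with MRTUs; dose 24 h; isolate RNA, DNase-treat, reverse-transcribe; PCR and FAM-label reporter cDNA; digest with HpaI 2h at 37 C; run capillary electrophoresis. Activity fitted both directions against DMSO.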

[17] = ATG_TCF_b_cat_CIS: Attagene CIS-FACTORIAL HepG2 Assay for human T-Cell-Factor with beta-catenin (TCF/b-cat) (AID 2282965); conditions: HepG2 TCF/beta-catenin cis-reporter transcription, actives raise or lower the signal
Procedure, shortened: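 HepG2, transient MRTU transfection, cis-element-driven reporters (endogenous TFs). 24 h compound exposure. Readout: reporter mRNA by RT-PCR + 6-FAM primer extension, HpaI digest, capillary electrophoresis. Gain/loss fit vs DMSO baseline.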

[18] = ATG_PPRE_CIS: Attagene CIS-FACTORIAL HepG2 Assay for human Peroxisome Proliferator-activated Response Element (PPRE) (AID 2282958); conditions: HepG2 PPRE cis-element reporter, Attagene transcription factor profiling; actives raise or lower the signal
Procedure, shortened: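 Measured endpoint: PPRE-controlled reporter mRNA, detected by RT-PCR and capillary electrophoresis fluorescence, from transiently transfected HepG2 cells 24 h after dosing. Curves fitted in both directions using DMSO baseline.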

Measured: AC50

Sequence of Hypoxia-inducible factor 1-alpha (Homo sapiens) (Q16665 whole entry, looked up): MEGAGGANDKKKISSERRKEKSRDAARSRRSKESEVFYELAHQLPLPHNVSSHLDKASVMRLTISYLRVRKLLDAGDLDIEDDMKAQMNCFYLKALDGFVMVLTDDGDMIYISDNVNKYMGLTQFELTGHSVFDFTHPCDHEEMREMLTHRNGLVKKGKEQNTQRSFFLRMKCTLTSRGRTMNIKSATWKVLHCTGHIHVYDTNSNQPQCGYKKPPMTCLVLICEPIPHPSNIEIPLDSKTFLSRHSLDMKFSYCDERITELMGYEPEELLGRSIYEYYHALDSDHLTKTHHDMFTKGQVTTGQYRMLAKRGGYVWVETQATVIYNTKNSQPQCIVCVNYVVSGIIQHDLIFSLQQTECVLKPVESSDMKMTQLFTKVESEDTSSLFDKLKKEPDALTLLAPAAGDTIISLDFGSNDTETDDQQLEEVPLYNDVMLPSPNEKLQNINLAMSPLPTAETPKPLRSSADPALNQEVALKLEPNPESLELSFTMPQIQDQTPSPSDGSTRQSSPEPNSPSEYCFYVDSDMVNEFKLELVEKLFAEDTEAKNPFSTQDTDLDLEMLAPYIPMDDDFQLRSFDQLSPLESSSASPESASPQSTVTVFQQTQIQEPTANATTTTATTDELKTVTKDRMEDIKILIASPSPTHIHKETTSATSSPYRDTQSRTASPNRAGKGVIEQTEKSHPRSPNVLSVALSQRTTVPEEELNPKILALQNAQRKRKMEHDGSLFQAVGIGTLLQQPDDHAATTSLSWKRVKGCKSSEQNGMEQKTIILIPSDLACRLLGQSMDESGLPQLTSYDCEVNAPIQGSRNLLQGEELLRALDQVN
Sequence of Hepatocyte nuclear factor 6 (Homo sapiens) (Q9UBC0 whole entry, looked up): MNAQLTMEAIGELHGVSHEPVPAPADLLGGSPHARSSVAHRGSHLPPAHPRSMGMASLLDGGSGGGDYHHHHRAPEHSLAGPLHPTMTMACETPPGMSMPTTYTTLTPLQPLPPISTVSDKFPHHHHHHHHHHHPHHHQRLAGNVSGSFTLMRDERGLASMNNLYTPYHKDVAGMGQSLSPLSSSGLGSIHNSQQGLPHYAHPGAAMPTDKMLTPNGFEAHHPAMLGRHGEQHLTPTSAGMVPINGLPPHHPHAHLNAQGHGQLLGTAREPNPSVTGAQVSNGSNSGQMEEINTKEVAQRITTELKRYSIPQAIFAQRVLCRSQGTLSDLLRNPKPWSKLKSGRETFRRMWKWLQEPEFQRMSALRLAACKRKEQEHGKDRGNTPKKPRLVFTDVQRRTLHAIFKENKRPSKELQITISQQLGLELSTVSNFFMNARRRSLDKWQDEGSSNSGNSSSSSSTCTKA
Sequence of Signal transducer and activator of transcription 3 (Homo sapiens) (P40763 whole entry, looked up, the tested form may be a part): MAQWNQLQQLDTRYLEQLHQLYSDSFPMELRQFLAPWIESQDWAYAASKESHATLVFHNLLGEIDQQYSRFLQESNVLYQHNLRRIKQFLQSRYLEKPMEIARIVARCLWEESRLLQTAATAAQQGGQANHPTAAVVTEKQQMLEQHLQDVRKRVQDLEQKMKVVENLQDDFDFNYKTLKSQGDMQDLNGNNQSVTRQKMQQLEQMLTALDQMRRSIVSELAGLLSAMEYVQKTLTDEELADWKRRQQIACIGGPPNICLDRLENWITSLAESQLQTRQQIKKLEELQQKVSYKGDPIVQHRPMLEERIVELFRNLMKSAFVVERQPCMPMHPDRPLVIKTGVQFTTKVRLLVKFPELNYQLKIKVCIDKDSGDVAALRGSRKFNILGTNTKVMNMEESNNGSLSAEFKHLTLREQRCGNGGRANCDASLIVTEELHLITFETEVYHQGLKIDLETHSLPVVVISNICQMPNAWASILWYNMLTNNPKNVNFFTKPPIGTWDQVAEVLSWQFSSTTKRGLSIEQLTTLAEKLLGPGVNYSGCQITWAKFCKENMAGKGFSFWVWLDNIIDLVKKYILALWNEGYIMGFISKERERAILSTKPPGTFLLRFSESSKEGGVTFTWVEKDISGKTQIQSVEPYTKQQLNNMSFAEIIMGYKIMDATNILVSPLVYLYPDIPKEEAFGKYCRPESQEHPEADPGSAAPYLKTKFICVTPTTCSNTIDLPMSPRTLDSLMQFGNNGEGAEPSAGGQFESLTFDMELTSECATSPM
Sequence of Paired box protein Pax-6 (Homo sapiens) (P26367 whole entry, looked up): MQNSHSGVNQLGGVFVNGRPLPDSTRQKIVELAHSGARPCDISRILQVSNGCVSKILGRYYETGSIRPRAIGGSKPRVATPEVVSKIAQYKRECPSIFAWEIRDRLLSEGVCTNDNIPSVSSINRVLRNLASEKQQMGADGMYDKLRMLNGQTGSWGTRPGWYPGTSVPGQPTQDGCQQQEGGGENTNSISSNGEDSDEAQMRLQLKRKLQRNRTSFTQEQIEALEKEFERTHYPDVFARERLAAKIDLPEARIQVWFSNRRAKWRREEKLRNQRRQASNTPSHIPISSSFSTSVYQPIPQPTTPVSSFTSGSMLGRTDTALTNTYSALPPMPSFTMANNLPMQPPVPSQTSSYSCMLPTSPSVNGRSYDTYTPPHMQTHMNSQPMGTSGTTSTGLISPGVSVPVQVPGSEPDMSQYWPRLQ
Sequence of Heat shock factor protein 1 (Homo sapiens) (Q00613 whole entry, looked up, the tested form may be a part): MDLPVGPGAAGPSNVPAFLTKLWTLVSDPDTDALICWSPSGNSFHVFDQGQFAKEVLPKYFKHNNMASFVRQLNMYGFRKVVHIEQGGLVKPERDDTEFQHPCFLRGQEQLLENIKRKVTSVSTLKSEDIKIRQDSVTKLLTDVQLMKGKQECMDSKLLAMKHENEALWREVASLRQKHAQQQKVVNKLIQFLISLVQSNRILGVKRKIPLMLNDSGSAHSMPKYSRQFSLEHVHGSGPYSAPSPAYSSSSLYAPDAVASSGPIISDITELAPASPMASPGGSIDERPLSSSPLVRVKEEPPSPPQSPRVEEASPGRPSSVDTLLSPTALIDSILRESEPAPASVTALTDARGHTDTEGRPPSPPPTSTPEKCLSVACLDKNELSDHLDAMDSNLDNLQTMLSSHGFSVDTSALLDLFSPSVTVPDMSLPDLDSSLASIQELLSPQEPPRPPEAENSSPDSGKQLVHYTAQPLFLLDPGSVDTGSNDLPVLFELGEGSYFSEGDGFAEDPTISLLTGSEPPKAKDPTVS
Sequence of Transcription factor Sp1 (Homo sapiens) (P08047 whole entry, looked up, the tested form may be a part): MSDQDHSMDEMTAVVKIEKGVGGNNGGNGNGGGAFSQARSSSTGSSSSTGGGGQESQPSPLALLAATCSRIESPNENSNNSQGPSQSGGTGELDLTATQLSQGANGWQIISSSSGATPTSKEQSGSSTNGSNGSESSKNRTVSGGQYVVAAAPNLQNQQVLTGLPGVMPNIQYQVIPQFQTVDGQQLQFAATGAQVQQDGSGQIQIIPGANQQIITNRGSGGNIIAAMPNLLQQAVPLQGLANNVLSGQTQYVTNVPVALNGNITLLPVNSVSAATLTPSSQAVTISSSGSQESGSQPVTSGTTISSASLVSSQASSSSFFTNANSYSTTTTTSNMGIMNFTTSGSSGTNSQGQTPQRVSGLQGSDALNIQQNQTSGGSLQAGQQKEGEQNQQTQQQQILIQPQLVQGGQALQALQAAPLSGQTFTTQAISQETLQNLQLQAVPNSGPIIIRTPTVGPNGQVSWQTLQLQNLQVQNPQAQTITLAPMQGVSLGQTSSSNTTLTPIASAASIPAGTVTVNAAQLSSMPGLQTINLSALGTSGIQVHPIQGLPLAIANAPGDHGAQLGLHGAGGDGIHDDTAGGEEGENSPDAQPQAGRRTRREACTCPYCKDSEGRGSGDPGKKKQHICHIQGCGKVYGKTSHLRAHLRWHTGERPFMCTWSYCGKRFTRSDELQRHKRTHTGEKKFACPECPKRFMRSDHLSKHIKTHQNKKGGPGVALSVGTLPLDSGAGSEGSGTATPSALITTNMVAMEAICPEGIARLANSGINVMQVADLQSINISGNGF

N#[N+]c1ccc2c(S(=O)(=O)[O-])cccc2c1O
not listed: [18]
inactive: all other assays above

CC(C)CCCC(C)CC=O (configuration not stated)
not listed: [4] | [8] | [10]
inactive: all other assays above

Cc1cc(C)c(C(=O)O)c(C)c1
not listed: [18]
inactive: all other assays above

CCC(=O)Oc1ccc(/C(CC)=C(\CC)c2ccc(OC(=O)CC)cc2)cc1
active: [1] 16.9 µM | [6] 29.1 µM | [7] 30.6 µM | [9] 37.8 µM | [10] 2.95 µM | [12] 37.8 µM | [13] 23.4 µM | [16] 38.2 µM | [17] 26.4 µM
inactive: [2] | [3] | [5] | [18] | [11] | [14] | [15]

CN1C(=O)N(C)C(O)C1O (configuration not stated)
not listed: [5] | [6] | [17]
inactive: all other assays above

CN(C)CCCN(C)C
not listed: [6]
inactive: all other assays above
